Shown are actives, neighbours in structure and some others; about 18% of the full set was active somewhere.
Six1-Eya2 blk: blocks human Six1 binding to Eya2; Q15475+O00167; AlphaScreen GST-Six1/His-Eya2 binding, biochemical; hits give low values; activity change, % (concentration not given with the values); actives 0.56% (n = 360,000); AID 651725; in the data active = activity change below about -65%; inconclusive = mostly about -30% to -63%
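GST-Six1 + His-Eya2 (5X stock: 250/500 nM); Tris pH 8.0, 300 mM NaCl, 0.05% BSA, 0.02% Tween 20; GSH donor/Ni acceptor beads; 1 h 37 °C dark; AlphaScreen readout.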
CtBP-E1A inh: CtBP/E1A binding inhibition. activity change, % (test concentration not listed). AlphaScreen GST-E1A/His-CtBP binding, 1536-well; hits give low values. actives 0.49% (n = 340,000). AID 651724; in the data active = activity change below about -65%; inconclusive = mostly about -30% to -63%
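In 5 uL wells, 23 nL compound meets equimolar GST-E1A and His-CtBP (5X stock 125 nM each) for 2 h, 37 °C. Beads (5X, 50 ug/mL) then 1 h, 37 °C, dark.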
TDP1 inh: TDP1 (human) enzyme inhibition; Potency, µM (top dose mostly 130 µM), without a hit: at the highest dose activity change, negative = inhibition, most hits filed as inhibitors; Q9NUW8; recombinant TDP1, AlphaScreen DNA substrate cleavage; actives 0.28% (n = 350,000); also: potency is read from the fitted curve at half-maximal effect; nearly all actives have a fitted effect of over 40% in size
Target sequence (Q9NUW8 whole entry, looked up): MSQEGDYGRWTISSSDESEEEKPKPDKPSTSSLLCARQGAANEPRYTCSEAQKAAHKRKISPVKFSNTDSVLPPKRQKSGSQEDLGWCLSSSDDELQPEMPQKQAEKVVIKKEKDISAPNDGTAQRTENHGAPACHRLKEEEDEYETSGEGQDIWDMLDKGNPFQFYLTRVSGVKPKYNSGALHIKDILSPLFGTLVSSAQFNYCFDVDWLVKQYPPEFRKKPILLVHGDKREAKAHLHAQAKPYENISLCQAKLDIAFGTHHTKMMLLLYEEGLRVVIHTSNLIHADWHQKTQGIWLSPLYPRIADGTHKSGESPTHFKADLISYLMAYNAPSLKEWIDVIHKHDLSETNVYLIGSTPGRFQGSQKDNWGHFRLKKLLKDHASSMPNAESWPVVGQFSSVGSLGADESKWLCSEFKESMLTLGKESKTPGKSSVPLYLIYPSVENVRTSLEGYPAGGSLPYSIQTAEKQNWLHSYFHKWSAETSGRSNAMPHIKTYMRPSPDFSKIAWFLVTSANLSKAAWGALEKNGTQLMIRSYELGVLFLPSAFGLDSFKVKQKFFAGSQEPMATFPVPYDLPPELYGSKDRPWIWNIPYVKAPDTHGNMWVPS
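Recombinant human Tdp1 (E. coli-expressed, 1 nM final) preincubated with compounds 15 min at room temperature, then 5'-biotin/3'-phosphotyrosine-FITC DNA substrate (15 nM final) added for 5 min. AlphaScreen beads (10 ug/ml final) added 10 min; cleavage lowers signal.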
DT40 TDP1 CPT: DT40-hTDP1 cell growth loss with CPT; chicken DT40 Tdp1-/-;hTDP1 cells + 20 nM CPT, ATP luminescence, 48 h; Potency, µM (series often up to 46.2 µM), inactives show at the top dose activity change, negative = growth inhibition, usual class: inhibitors; actives 12% (n = 420,000); AID 686979; also: potency is read from the fitted curve at half-maximal effect; nearly all actives have a fitted effect of over 55% in size
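Chicken DT40 Tdp1-/- cells stably complemented with human TDP1 were seeded at 400 cells/well in medium containing 20 nM camptothecin, exposed to pin-transferred compounds, and grown at 37 °C for at least 48 hr. Viability was read as ATP luminescence.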
IL1B secr inh: inflammasome signaling inhibition, IL-1 beta readout. THP-1 LPS/ATP IL-1B secretion, AlphaLISA, 16 h; hits give low values. activity change, % at 57.5 µM. actives 4.7% (n = 360,000). AID 743279; in the data active = activity change below about -50%; inconclusive = mostly about -30% to -49%
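Secreted IL-1B measured by AlphaLISA bead assay after 16 h compound exposure of THP-1 cells; compounds (final up to 57.5 uM) added 1 h before LPS (250 ng/mL) and ATP (1.25 mM) stimulation; lower signal means less secretion.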
DT40 TDP1 no CPT: qHTS for Inhibitors of human tyrosyl-DNA phosphodiesterase 1 (TDP1): qHTS in cells in absence of CPT. DT40 Tdp1-/- hTDP1 cells, no CPT, ATP luminescence, 48 h. Potency, µM (series often up to 46.2 µM), for the others: at the highest dose activity change, negative = growth inhibition, usual class: inhibitors. actives 15% (n = 420,000); also: potency is read from the fitted curve at half-maximal effect; nearly all actives have a fitted effect of over 55% in size
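Compound effects on proliferation are scored in DT40 Tdp1-/-;hTDP1 cells in the absence of CPT. ATP levels (CellTiter-Glo luminescence) are recorded after a ≥48 hr, 37 °C incubation.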
The depositor's hits bear a star; ? = inconclusive; . = not tested or not shown; [ ] = remark or other dose. Unless noted, calls follow the shape of the dose curve; as a rule, active = well fitted curve in the direction sought with a large enough effect; inconclusive = small, poorly fitted or top-dose-only effect, or another doubt; inactive = no such curve, though single readings can be large; an effect the other way counts as inactive or inconclusive. % is scaled to controls: 0 for no effect and ±100 for the full control effect.

SMILES	Six1-Eya2 blk	CtBP-E1A inh	TDP1 inh	DT40 TDP1 CPT	IL1B secr inh	DT40 TDP1 no CPT
CCC(CC)C(=O)N1c2ccccc2C(C)(c2ccccc2)CC1(C)C (stereo unspecified)	.	.	-1%[2.28 µM]	18µM*	.	23µM*
CCOC(=O)C1=C(CN2CC(C)CC(C)C2)NC(=O)NC1c1ccc2c(c1)OCO2 (stereo unspecified)	-9	-4	3%	?	0	26µM*
N#CC1=C(N)Oc2cc(O)c(Cl)cc2C1c1ccccc1F (stereo unspecified)	0	.	.	?	34	?
Cc1[nH]c2ccccc2c1C1(O)C(=O)N(Cc2ccc3c(c2)OCO3)c2ccccc21 (stereo unspecified)	-13	-15	0%	3.3µM*	12	5.2µM*
COc1cccc(/C=C2\SC(=S)N(CCC(=O)Nc3ccc(O)cc3)C2=O)c1	0	-17	.	-24%	-15	?
C/C(=N\NC(=O)c1c(C)nc2ccccn12)c1ccc(C(C)(C)C)cc1	3	0	13%	18µM*	-1	12µM*
Cc1ccccc1NC(=O)Cc1nc(COC(=O)Cc2ccccc2F)cs1	5	-3	0%	-16%	-5	16%
C=Cc1ccc(Cn2c(C)c(C(=O)NCc3ccc(C#N)cc3)sc2=O)cc1	-14	-2	.	16µM*	?	16µM*
COc1ccc(COC(=O)C2=C(C)NC(=O)NC2c2cc(OC)ccc2OC)cc1 (stereo unspecified)	1	-6	.	-18%	?	-18%
CC(=O)Oc1c(Cl)cc(N(C(C)=O)S(=O)(=O)c2ccccc2)c2ccccc12	-3	.	.	10µM*	186	4.6µM*
Cc1ccccc1-c1cnc(C(O)c2cccc(C)c2C)[nH]1 (stereo unspecified)	-9	1	.	?	-7	?
CCOC(=O)N1CCN(C(=O)c2cc3c(=O)[nH]c4ccccc4c3s2)CC1	7	0	6%	?	-16	16µM*
CCc1nc2ccc(C(=O)Nc3ccc(NC(C)=O)cc3)cn2c1N(C)CCC(C)C	-5	-7	.	?	-20	21µM*
CN(CC1CCCN(CCc2ccc(F)cc2)C1)C(=O)CCC(F)(F)F (stereo unspecified)	3	-11	.	-14%	-10	-8%
Cc1ccccc1S(=O)(=O)NC1OC(=O)C(Cl)=C1Cl (stereo unspecified)	-13	1	-10%	21µM*	-107*	?
O=C(NCCCN1CCC(Cc2ccccc2)CC1)C1CC(=O)N(C2CCCCCC2)C1 (stereo unspecified)	-2	2	-4%	?	0	26µM*
CCOC(=O)N1CCN(C(=O)CSc2nnc(-c3ccccc3OC)o2)CC1	8	3	-2%	2%	-1	-26%
CN1CCN(CCCNC(=O)c2ccc3c(c2)N(Cc2ccc(F)cc2)CCS3)CC1	-10	-15	5%	16µM*	-8	?
COc1ccc2[nH]c(=O)c(CN(Cc3ccccc3)Cc3nnnn3CC3CCCO3)cc2c1 (stereo unspecified)	-7	-3	8%	?	0	?
COc1ccccc1CN(C)C(=O)c1cccc(S(=O)(=O)N2CCc3ccccc3C2)c1	-11	-1	0%	?	?	16µM*
CSc1cccc(NC(=O)C2C3C=CC4(O3)C2C(=O)N(CCN2CCOCC2)C4C(=O)NC2CCCCC2)c1 (stereo unspecified)	0	8	8%	1%	7	9%
NNc1nc(N)c2c(n1)-c1ccccc1CC21CCCC1	-3	-11	5%	10µM*	-9	16µM*
CCOC(=O)C1CCCN(C(=O)/C=C/c2cccc([N+](=O)[O-])c2)C1 (stereo unspecified)	5	4	2%	-21%	-1	?
O=C(O)CCc1ccc(-c2ccccc2)n1NC(=O)c1ccco1	0	-1	5%	4%	24	-25%
COc1ccc(CCNC(=O)CSc2nc3ncccc3[nH]2)c(OC)c1	-1	3	2%	-12%	-3	-2%
SMILES	Six1-Eya2 blk	CtBP-E1A inh	TDP1 inh	DT40 TDP1 CPT	IL1B secr inh	DT40 TDP1 no CPT
COc1cccc(/C=N/NC(=O)CNC(=O)c2ccco2)c1O	-84*	?	7%	6.5µM*	77	8.2µM*
CCOC(=O)C1=C(CSc2nc3ccccc3s2)NC(=O)NC1c1cccc([N+](=O)[O-])c1 (stereo unspecified)	-1	-3	6%	18µM*	-17	?
CCC(=O)N1CCc2cc(S(=O)(=O)CCC(=O)Nc3nc(C)cs3)ccc21	4	-2	-2%	?	-58*	?
CC1Cc2ccccc2N1C(=O)C1CCCN(S(=O)(=O)c2cccc3nsnc23)C1 (stereo unspecified)	-19	-13	6%	?	-13	15µM*
Cc1ccc(NC(=O)c2ccccc2CCc2ccccc2)c(C)c1	10	5	3%	-10%	0	-26%
Cc1cc(C(=O)CSc2nnnn2-c2ccccc2)c(C)n1-c1ccc2c(c1)OCO2	-22	-3	-5%	23µM*	9	13µM*
NC1=NCCCC1	.	.	12%[56.1 µM]	3.8µM*	.	2.7µM*
O=C1CC(Sc2ccc(Cl)cc2)C(=O)N1c1ccc2c(c1)OCCO2 (stereo unspecified)	-2	-1	1%	2.9µM*	.	15µM*
Cc1ccc(NC(=O)C(=O)NCCc2csc3nc(-c4ccccc4C)nn23)cc1Cl	.	.	2%	-6%	.	9%
CCCCCCCn1c(=N)n(CC(O)c2ccco2)c2ccccc21 (stereo unspecified)	-6	3	7%	3.7µM*	0	4.6µM*
C/C(Cl)=C/Cn1c(SCC(C)C)nc2c1c(=O)[nH]c(=O)n2C	3	1	2%	?	21	8.2µM*
CC(=O)Nc1ccc(S(=O)(=O)N(C)c2ccc(OCC(=O)OCC(=O)Nc3ccc(OC(F)F)cc3)cc2)cc1	2	-2	-6%	-18%	?	-3%
CCC1CN(C(=O)N2CCC(C(=O)NCCc3ccc(C)cc3)CC2)c2ccccc2O1 (stereo unspecified)	.	.	1%	?	.	21µM*
CC1(C(=O)NCc2ccccc2Br)CCN1Cc1ccc(-c2ccccc2)o1 (stereo unspecified)	-4	-4	.	?	-21	?

Screening data from PubChem BioAssay.
